# Source: PubChem BioAssay (National Center for Advancing Translational Sciences (NCATS))
# TGFb SMAD3 inh = qHTS for Inhibitors of TGF-b | HepG2 CAGA-GFP TGF-b/SMAD3 reporter, GFP fluorescence, 18 h; TGF-beta stimulated, 500 pg/mL final | Potency, µM (series often up to 46.1 µM), without a hit: at the highest dose activity, negative = inhibition, actives largely listed as inhibitors | actives 1.2% (n = 410,000) | AID 588855, 2011; further: on the % scale 0 is the no-effect control and ±100 the full control effect; nearly all actives have a fitted effect of over 65% in size
#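 Per well, imaged GFP fluorescence of HEPG2 CAGA-GFP cells gives the signal; cells get compound, then TGF-beta (500 pg/mL final), 18 h at 37 degrees C; %Activity versus -TGF-beta and +DMSO controls.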
# HepG2 tox-1 = qHTS for Inhibitors of TGF-b: Cytotox Counterscreen | Potency, µM (top dose mostly 46.1 µM), for the others: at the top dose activity change, negative = cytotoxicity, usual class: cytotoxic | HepG2 CAGA-GFP viability, ATP luminescence, 18 h | actives 0.76% (n = 410,000)
#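 CellTiter-Glo luminescence gave cytotoxicity after 18 hours at 37 degrees C. The cells were HepG2 CAGA-GFP in 1% FBS DMEM, stimulated with 500 pg/mL TGF-beta after compound addition. %Activity was normalised to no-cell wells (complete cell-killing) and DMSO (no toxicity), and curves were fitted and classified.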
# DT40 TDP1 CPT = qHTS for Inhibitors of human tyrosyl-DNA phosphodiesterase 1 (TDP1): qHTS in cells in presence of CPT | Potency, µM (top dose mostly 46.2 µM), for inactives: at the top dose activity change, negative = growth inhibition, actives largely listed as inhibitors | actives 12% (n = 420,000) | chicken DT40 Tdp1-/-;hTDP1 cells + 20 nM CPT, ATP luminescence, 48 h | AID 686979, 2013; further: on the % scale 0 is the no-effect control and ±100 the full control effect; nearly all actives have a fitted effect of over 55% in size
#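 Chicken DT40 Tdp1-/- cells stably complemented with human TDP1 were seeded at 400 cells/well in medium containing 20 nM camptothecin, exposed to pin-transferred compounds, and grown at 37 °C for at least 48 hr. Viability was read as ATP luminescence.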
# TDP1 cell noCPT = qHTS for Inhibitors of human tyrosyl-DNA phosphodiesterase 1 (TDP1): qHTS in cells in absence of CPT; AID 686978, 2013; Potency, µM (series often up to 46.2 µM), for the others: top-dose activity change, negative = growth inhibition, most hits filed as inhibitors; actives 15% (n = 420,000); DT40 Tdp1-/- hTDP1 cells, no CPT, ATP luminescence, 48 h; further: on the % scale 0 is the no-effect control and ±100 the full control effect; nearly all actives have a fitted effect of over 55% in size
#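 Readout: luminescence from CellTiter-Glo after 30 min in the dark at RT. Cells: DT40 Tdp1-/- with stable hTDP1, 400/well. Exposure: compounds alone, ≥48 hr, 37 °C.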
# ATXN2 expr inh = Primary qHTS for Inhibitors of ATXN expression. actives 0.72% (n = 360,000). HEK-293 ATXN2-luciferase reporter, luminescence, 24 h. Potency, µM (highest dose often 57 µM), for inactives: at the top dose activity change, negative = inhibition, hits mostly inhibitors; further: on the % scale 0 is the no-effect control and ±100 the full control effect; nearly all actives have a fitted effect of over 55% in size
#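 qHTS (up to 57 uM final) was run with 24 h compound exposure of reporter cells at 37 °C. Each well was multiplexed: SteadyGlo luminescence measured ATXN2-luciferase expression after a fluorogenic Gly-Phe-AFC viability readout (25 uM final).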
# S2 tox = Viability Counterscreen for Primary qHTS for Inhibitors of ATXN expression | S2 cells (HEK-293 line with an ATXN2-luciferase reporter) viability, CellTiter-Fluor protease fluorescence, 24 h | Potency, µM (top dose mostly 56.7 µM), actives largely listed as cytotoxic | actives 0.49% (n = 400,000); further: nearly all actives have a fitted effect of over 40% in size
# TGFb CAGA inh = qHTS for Inhibitors of TGF-b: Confirmation of Cherry Picks; Potency, µM (doses to about 46.1 µM), for the others: top-dose activity, negative = inhibition, usual class: inhibitors; HepG2 CAGA-GFP TGF-b reporter, GFP fluorescence, 18 h; cells stimulated with TGF-beta, 500 pg/mL; actives 63% (n = 1,600); shares compounds with TGFb SMAD3 inh; further: on the % scale 0 is the no-effect control and ±100 the full control effect; nearly all actives have a fitted effect of over 65% in size
# HepG2 tox-2 = qHTS for Inhibitors of TGF-b: Cytotox Counterscreen for Cherry Picks; actives 27% (n = 1,600); HepG2 CAGA-GFP viability, ATP luminescence, 18 h; cells stimulated with TGF-beta, 500 pg/mL; Potency, µM (doses to about 46.1 µM), inactives show at the highest dose activity, negative = cytotoxicity, hits mostly inhibitors; shares compounds with TGFb SMAD3 inh; further: on the % scale 0 is the no-effect control and ±100 the full control effect; nearly all actives have a fitted effect of over 70% in size
# TGFb CCL64 inh = qHTS for Inhibitors of TGF-b: CCL64 Cells Orthogonal Assay for Cherry Picks; AID 720536, 2013; Potency, µM (titrated, usually from 46.1 µM), inactives show at the top dose activity, negative = inhibition, hits mostly inhibitors; actives 41% (n = 1,600); shares compounds with TGFb SMAD3 inh; CCL64 CAGA-GFP reporter, TGF-b stimulated, GFP fluorescence, 18 h; further: nearly all actives have a fitted effect of over 65% in size
# TGFb COP inh = qHTS for Inhibitors of TGF-b: Hit Validation in HepG2 Cells using COP promoter. actives 3% (n = 1,600). Potency, µM (titrated, usually from 46.1 µM), for inactives: at the top dose activity, negative = inhibition, actives largely listed as inhibitors. shares compounds with TGFb SMAD3 inh. HepG2 COP-GFP TGF-b reporter, GFP fluorescence, 18 h; cells stimulated by added recombinant TGF-beta; further: nearly all actives have a fitted effect of over 70% in size
# * hit, by the source's call; i = inactive; ? = inconclusive; / = no result shown. Most compounds without a hit are left out; they make up all but 17% or so of the library. The call rests on the fitted dose curve; in most records, active means well fitted curve in the direction sought with a large enough effect; inconclusive means small, poorly fitted or top-dose-only effect, or another doubt; inactive means no such curve, though single readings can be large; an effect the other way counts as inactive or inconclusive. Potency means the concentration at half of the fitted maximal effect.
SMILES,TGFb SMAD3 inh,HepG2 tox-1,DT40 TDP1 CPT,TDP1 cell noCPT,ATXN2 expr inh,S2 tox,TGFb CAGA inh,HepG2 tox-2,TGFb CCL64 inh,TGFb COP inh
CCOC(=O)c1sc(NC(=O)Nc2ccc(Cl)cc2)cc1C,5.62µM*,-26.6%,5.8µM*,3.66µM*,?,i,?,?,16.4µM*,82.7%
O=C(O)c1nc(N2CCCC2)ncc1Cl,-22.7%,3.5%,-1.8%,-6.0%,-3.3%,i,/,/,/,/
CN(C)CCNc1nccc(N2CCN(C)CC2)n1,9.9%,0.3%,8.5%,-9.5%,/,/,/,/,/,/
CCN(CC)S(=O)(=O)c1cccc(NC(=O)CCSc2ccc(Cl)cc2)c1,10µM*,6.8%,16.4µM*,20.6µM*,?,i,20.6µM*,?,25.9µM*,25.9%
Cc1ccc(NC(=O)C2(c3ccc([N+](=O)[O-])cc3)CCCC2)cc1,?,1.0%,?,?,/,i,-28.1%,-8.7%,-10.0%,0.0%
Cc1ccc(NC(=O)c2cc3c(=O)[nH]c4ccccc4c3n2C)cc1F,2.6%,-8.7%,?,-26.1%,-6.4%,i,/,/,/,/
CC(C)CC(NC(=O)c1cccs1)c1nnc(SCc2ccc(Cl)c(Cl)c2)n1C (centres undefined),5.62µM*,-22.0%,?,?,-21.9%,?,18.4µM*,18.4µM*,?,3.3%
O=C(NCCCn1ccnc1)C(=O)c1c[nH]c2ccccc12,24.1%,-25.4%,-2.8%,25.8%,-13.6%,?,/,/,/,/
O=C(NCc1cccnc1)/C(=C\c1ccc(-c2ccc(Br)cc2)o1)S(=O)(=O)c1ccccc1,10µM*,-97.5%,2.91µM*,3.26µM*,7.08µM*,14.1µM*,5.8µM*,3.26µM*,5.17µM*,?
O=C(Nc1ccc(F)cc1F)Nc1sccc1-c1nc2ccccc2s1,11.2µM*,0.5%,0.0%,?,/,i,?,-16.5%,?,-4.9%
CCOC(=O)COc1ccc2c(c1)c(C(=O)OCC)c(C)n2CC,6.0%,1.2%,9.3%,-6.7%,-17.6%,i,/,/,/,/
Cc1ccc(COC(=O)c2nn(C)c(=O)c3ccccc23)cc1,?,-9.3%,?,13µM*,-15.8%,i,?,3.3%,6.4%,-8.4%
